# An excerpt weighted towards active compounds, which were near 7.6% of everything screened.
# HCV NS3h FP: hepatitis C NS3 helicase inhibition, primary screen | hit rate 1.6% among 16,000 | AID 687043 | NS3h Cy5-dT15 DNA binding, fluorescence polarization | inhibition, % at 100 µM;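 active = inhibition above the average over every tested compound plus 3 SD, cut at about 40% in these data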
# Cy5 interf NS3h: Cy5 fluorescence interference, HCV helicase counter-screen. fluorescence interference ratio at 100 µM. Cy5-dT15 DNA with NS3h; actives lie on both sides; signal over control mean, under 1 quenches. hit rate 6% among 16,000;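 active = compound fluorescence over control fluorescence at most 0.8, a quencher, or at least a set upper limit, an enhancer; inactive = ratio between 0.8 and the set upper limit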
# A number is an active result; . = inactive.
SMILES,HCV NS3h FP,Cy5 interf NS3h
C=CCN1C(=O)c2ccccc2C1(O)c1ccc(OC)cc1 (stereo not drawn),.,0.74
Cc1ccc(C23CC4CC(CC(C(=O)Nc5ccc(C(=O)O)cc5)(C4)C2)C3)cc1,.,.
CCOC(=O)/C(=C/Nc1ccccc1)C(=O)Nc1ccccc1,.,.
CN(C)Cc1c(O)c[n+]([O-])c2ccccc12,.,.
O=C1OC2C=CC(Br)=CC2=CC1C(=O)N1CCSC1c1ccccc1Cl (stereo not drawn),.,0.73
COc1ccc(C2CC(C(F)(F)F)n3ncc(C(=O)O)c3N2)cc1OC (stereo not drawn),.,.
CCN(C(=O)c1cc(OC)c(OC)cc1[N+](=O)[O-])c1ccccc1,.,.
O=P(CO)(c1ccccc1)c1ccccc1,.,.
CCOC(=O)c1sc(NC(=O)c2cncc(Br)c2)nc1C,.,.
O=C1NC(=S)N(c2ccc(F)cc2)C(=O)/C1=C/c1ccc(F)cc1,.,0.65
Cc1cc(C)nc(N=C(N)Nc2ccc(Cl)cc2C(=O)c2ccccc2)n1,.,0.79
O=[N+]([O-])c1ccccc1-c1ccc(/C=C/c2ccc3ccccc3n2)o1,.,.
Cc1cc(C)cc(NC(=O)c2ccc(C)c([N+](=O)[O-])c2)c1,.,.
CSc1ccc(S(=O)(=O)N(CC(=O)Nc2ccc(C(C)=O)cc2)c2ccc(C)cc2)cc1,.,0.73
CCOc1cc(/C=N\n2c(C)nnc2C)ccc1O,.,.
O=C(NCCN1CCCC1=O)c1ccccc1,.,.
O=C(NC(CS)C(=O)O)c1cncc(O)c1 (stereo not drawn),.,0.64
COc1cccc(CN2CCN(Cc3cccn3C)CC2)c1,.,.
O=C(Nc1ccc2c(c1)OCO2)c1ccc(I)cc1,.,.
CC(=O)CC(=O)NC(C)c1ccccc1 (stereo not drawn),.,.
O=C(/C=C/c1cn(-c2ccccc2)nc1-c1ccccc1)N1CCOCC1,.,.
O=C(Nc1cc(Cl)cc(Cl)c1)c1ccc2ccccc2c1,.,1.3
CCCCn1c(CN2C(=O)c3ccccc3C2=O)nc2ccccc2c1=O,.,.
Cc1ccc(NC(=S)NC(=O)c2ccco2)c(Br)c1,.,.
C=CCOc1ccc(Cl)cc1/C=C1/SC(=S)NC1=O,.,1.2
SMILES,HCV NS3h FP,Cy5 interf NS3h
O=C(Cc1ccc(F)cc1)NCC1CCCO1 (stereo not drawn),.,0.75
Cc1ccc(NC(=O)N(Cc2ccccc2)C(C)C2CC2)cc1 (stereo not drawn),.,0.6
CC(C)(C)c1ccc(OCC(=O)Nc2cccc(OC(F)(F)F)c2)cc1,.,.
O=C(/C=C/c1cn(-c2ccccc2)nc1-c1ccccc1)c1ccccc1,.,.
COc1cc(C(=O)NCCOc2ccccc2Cl)cc(OC)c1OC,.,.
Cn1c(-c2ccco2)nc2c3ccccc3c3ccccc3c21,.,.
O=c1oc(-c2cccc(F)c2)nc2ccc(Cc3ccc4nc(-c5cccc(F)c5)oc(=O)c4c3)cc12,.,0.769
Cc1cc(Br)ccc1N1C(=O)/C(=C/c2cc(C)n(C)c2C)C(=O)NC1=S,.,1.2
CCOC(=O)C1=C(C)NC(=O)NC1c1ccc(OC)cc1OC (stereo not drawn),.,.
COC(=O)C1=C(C)N(Cc2ccccc2)C(=O)/C1=C\c1cccs1,.,.
CCOc1ccc2nc(SCC(=O)Nc3ccc(OC)cc3OC)sc2c1,.,.
O=C(CSc1cccc2cccnc12)OCC(=O)c1ccccc1,.,.
O=C(/C=C/c1ccccc1Cl)Nc1ccccc1[N+](=O)[O-],40.9,.
COc1ccc(N2C(=O)NC(=O)/C(=C/c3cc(Br)c(OCCOc4ccccc4OC)c(OC)c3)C2=O)cc1,.,.
CC(NC(=O)c1cccc2ccccc12)C(=O)O (stereo not drawn),.,.
CCOc1c(Br)cc(/C=C(\C#N)c2nn(CCO)c(N)c2C#N)cc1OC,.,0.79
O=C(c1cc2n(n1)C(C(F)(F)F)CC(c1ccc(Cl)cc1)N2)N1CCN(c2ccccc2)CC1 (stereo not drawn),.,.
O=C(NCCO)C(=O)Nc1ccc(F)cc1,.,.
COc1ccc(CNC(=O)C(=O)Nc2ccccc2C)cc1,.,.
COc1ccc(C2CC(C(F)(F)F)n3ncc(C(=O)Nc4cc(Cl)ccc4O)c3N2)cc1OC (stereo not drawn),.,.
CCOC(=O)c1sc(NC(=O)c2ccc(OCC)c(Cl)c2)nc1C,57,.
COc1ccccc1N1CCN(C(=O)c2ccc(N(C)C)cc2)CC1,.,0.66
O=C1Nc2ccccc2C1(O)C/C(=N\O)c1ccc(Cl)cc1 (stereo not drawn),.,.
CCOc1ccc(/C=C2\C(=O)NC(=S)N(c3ccc(C)cc3)C2=O)cc1Cl,.,.
CC12CC3CC(C)(C1)CC(C(=O)Nc1cc(Cl)ccc1Cl)(C3)C2,.,.
SMILES,HCV NS3h FP,Cy5 interf NS3h
CCc1ccc(S(=O)(=O)Nc2cc3c(C(=O)O)c(C)oc3c3ccccc23)cc1,.,0.72
COc1ccc(NC(=O)C(=O)C=C(O)c2ccccc2)cc1,.,.
COc1ccccc1CNC(=O)C(=O)Nc1ccccc1C,.,.
Cc1ccc(C(=O)N/C(=C\c2cccc([N+](=O)[O-])c2)C(=O)Nc2ccc(C)c(C)c2)cc1,.,1.2
O=C(/C=C/Nc1ccccc1NS(=O)(=O)c1ccc([N+](=O)[O-])cc1)c1ccc2c(c1)OCO2,.,.
N#Cc1cc(N=Cc2cccc(C=Nc3ccc(N)c(C#N)c3)c2)ccc1N,.,1.23
O=C1/C(=C/c2cccc3ccccc23)SC(=S)N1C1CCS(=O)(=O)C1 (stereo not drawn),.,.
CCN(O)C(C)(C)/C(=N\O)c1ccccc1,.,.
Cc1cc([N+](=O)[O-])c(-c2ccc(/C=N\n3cnnc3)o2)cc1Cl,.,.
O=C(/C=C/c1ccc(Cl)cc1)Nc1ccc(-c2nc3ccccc3s2)c(O)c1,.,.
COc1ccc(OC)c(NC(=O)CN(c2ccccc2)S(=O)(=O)c2ccccc2[N+](=O)[O-])c1,.,0.75
COc1ccc(OC)c(NC(=O)c2ccc(OCC(C)C)cc2)c1,.,.
COc1cc(NC(=O)C(F)(F)F)c(Cl)cc1NC(=O)c1ccccc1,43,.
Cc1ccc(NC(=O)c2ccco2)cc1NC(=O)c1ccccc1,.,0.78
[O-][n+]1cc(O)c(Br)c2ccccc21,.,0.7
COc1ccccc1-n1sc2c(c1=S)-c1cc(C)c(C)cc1NC2(C)C,.,.
COc1ccccc1NC(=O)/C(=C/c1ccccc1)c1ccccc1,.,.
O=C(CC1c2ccccc2Oc2ccccc21)NCCOc1ccccc1,.,0.67
COc1ccc(NC(=O)c2cnn3c2NC(c2ccco2)CC3C(F)(F)F)c(OC)c1 (stereo not drawn),.,.
COC(=O)C1=C(C)N(c2ccccc2)/C(=C\c2ccc(OCC(=O)Nc3ccccc3OC)cc2)C1=O,.,.
COc1ccc(C2Nc3ccccc3C(=O)N2Cc2ccco2)cc1CSc1ccccn1 (stereo not drawn),.,.
Cn1ccnc1/C=C(/OC(=O)c1ccc(Cl)cc1)c1ccc(Cl)cc1,.,.
O=C(Nc1nnc(-c2cccs2)s1)c1cccc2ccccc12,.,.
C=CCOC(=O)C1=C(C)NC(C)=C(C(=O)OCC=C)C1c1ccc(O)c(OCC)c1,.,.
Cc1nc(-c2ccccc2)c2c(=O)cc[nH]c2n1,.,.
COc1ccc(CN2CCN(Cc3ccccc3OC)CC2)c(OC)c1,.,.
O=C(Nc1c(F)cc(F)cc1Br)c1nc2nc(-c3ccccc3)cc(C(F)(F)F)n2n1,.,0.71
